From PubChem BioAssay AID1159580 (chemical genetic matrix, 2015)
“And” between values parts separate entries of the source, which are not always exact repeats. Equal values may be shown once. The whole screen tested about 5,500 compounds, of which about 2,000 (36%) were called active. Inconclusive results (about 18%) are left out. Cut-off read from the data, not from the text of the source: active = normalized growth mostly below about 0.91 (no sharp cut-off); inconclusive = no clear call, values can overlap the other calls; inactive = mostly above about 0.92. The list shows a part of the results.

Assay: chemical genetic growth profiling, strain panel (AID 1159580);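 note: tested at 20 µM; growth read once vehicle control cultures reached saturation at 30 °C; 1 = growth at the plate median or of vehicle wells; lower values mean less growth of the strain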
Conditions: S. cerevisiae deletion strains, growth OD

Measured: normalized growth

CC1CC[C@@]2(OC1)O[C@H]1CC3C4CC[C@@H]5C[C@@H](O)CC[C@]5(C)C4CC[C@]3(C)[C@H]1[C@@H]2C (stereo partly specified)
inactive: locus YAL013W, strain DEP1, hits give low values 1.03 | locus YAL021C, strain ccr4, hits give low values 1.05 | locus YAL026C, strain drs2, hits give low values 1.02 | locus YAL030W, strain snc1, hits give low values 1.03 | locus YBL061C, strain skt5, hits give low values 1.02 | locus YBR009C, strain hhf1, hits give low values 1.01 | locus YBR021W, strain FUR4, hits give low values 1.02 | locus YBR023C, strain chs3, hits give low values 1.05 | locus YBR171W, strain sec66, hits give low values 1.04 | locus YBR229C, strain ROT2, hits give low values 1.01 | locus YBR231C, strain swc5, hits give low values 1.02 | locus YBR279W, strain paf1, hits give low values 1.02 | locus YCL011C, strain gbp2, hits give low values 1.06 | locus YCL016C, strain dcc1, hits give low values 1.02 | locus YCL029C, strain bik1, hits give low values 1.01 | locus YCL061C, strain MRC1, hits give low values 1.02 | locus YCL069W, strain vba3, hits give low values 1.05 | locus YCR088W, strain abp1, hits give low values 1.03 | locus YDL005C, strain med2, hits give low values 1.03 | locus YDL035C, strain GPR1, hits give low values 1.07 | locus YDL040C, strain nat1, hits give low values 1.02 | locus YDL074C, strain BRE1, hits give low values 1.11 | locus YDL101C, strain DUN1, hits give low values 1.02 | locus YDL134C, strain PPH21, hits give low values 1.03 | locus YDL185W, strain tfp1, hits give low values 1 | locus YDL192W, strain arf1, hits give low values 1.01 | locus YDR001C, strain nth1, hits give low values 1.05 | locus YDR069C, strain doa4, hits give low values 1.06 | locus YDR101C, strain arx1, hits give low values 1.01 | locus YDR137W, strain rgp1, hits give low values 0.984 | locus YDR150W, strain NUM1, hits give low values 1.03 | locus YDR159W, strain sac3, hits give low values 1.01 | locus YDR162C, strain NBP2, hits give low values 1.04 | locus YDR297W, strain sur2, hits give low values 1.02 | locus YDR318W, strain mcm21, hits give low values 1.01 | locus YDR334W, strain swr1, hits give low values 1.05 | locus YDR335W, strain msn5, hits give low values 1.06 | locus YDR388W, hits give low values 1.02 | locus YDR392W, strain spt3, hits give low values 1.03 | locus YDR502C, strain sam2, hits give low values 0.997 | locus YEL003W, strain gim4, hits give low values 1.08 | locus YEL061C, strain CIN8 (second series), hits give low values 1.08 | locus YER015W, strain faa2, hits give low values 1.03 | locus YER016W, strain bim1, hits give low values 1.02 | locus YER110C, hits give low values 0.997 | locus YER155C, strain BEM2 (second series), hits give low values 1.09 | locus YER155C, strain BEM2, hits give low values 1 | locus YER167W, strain BCK2, hits give low values 1.02 | locus YFR010W, strain ubp6, hits give low values 1.06 | locus YGL078C, strain dbp3, hits give low values 1.02 | locus YGL086W, strain mad1, hits give low values 1 | locus YGL167C, strain pmr1, hits give low values 1.02 | locus YGL173C, strain kem1, hits give low values 1.02 | locus YGL227W, strain vid30, hits give low values 1.03 | locus YGL240W, strain doc1, hits give low values 1.02 | locus YGL248W, strain PDE1, hits give low values 1.06 | locus YGL253W, strain hxk2, hits give low values 1.07 | locus YGR135W, strain pre9, hits give low values 1.01 | locus YGR252W, strain gcn5, hits give low values 1.05 | locus YHR013C, strain ard1, hits give low values 1.04 | locus YHR027C, strain rpn1, hits give low values 1.03 | locus YHR030C, strain SLT2, hits give low values 0.965 | locus YHR079C, strain IRE1 (second series), hits give low values 0.993 | locus YHR079C, strain IRE1, hits give low values 0.97 | locus YHR094C, strain hxt1, hits give low values 1.01 | locus YHR129C, strain ARP1, hits give low values 1.05 | locus YIL066C, strain RNR3, hits give low values 1.03 | locus YIL073C, strain SPO22, hits give low values 1.12 | locus YIL125W, strain kgd1, hits give low values 0.999 | locus YIR030C, strain dcg1, hits give low values 1 | locus YJL092W, strain hpr5, hits give low values 1.02 | locus YJL095W, strain BCK1 (second series), hits give low values 1.01 | locus YJL095W, strain BCK1, hits give low values 1.06 and 0.993 | locus YJL115W, strain asf1, hits give low values 1.03 | locus YJL134W, strain LCB3, hits give low values 1.02 | locus YJL164C, strain tpk1, hits give low values 1.02 | locus YJL166W, strain qcr8, hits give low values 1.02 | locus YJL168C, strain set2, hits give low values 0.988 | locus YJL187C, strain SWE1 (second series), hits give low values 1.04 | locus YJL187C, strain SWE1, hits give low values 1.01 | locus YJR043C, strain POL32, hits give low values 1.05
active: locus YDR195W, strain ref2 1.17 [resistant] | locus YEL037C, strain rad23, hits give low values 1.2 [resistant] | locus YER111C, strain swi4, hits give low values 1.28 [resistant] | locus YHR142W, strain chs7, hits give low values 1.18 [resistant] | locus YJL154C, strain vps35, hits give low values 1.11 [resistant]
